Whole data set: some 35,000 sequences, median “fluorescence intensity (a.u.)” near 10,000, cut for the highest 2% near 52,000. The entries come from a sample that favours the highest values as a whole.

The target in the experiment is T1, OsWOX13 (Oryza sativa, UniProt Q5QMM3 1-267).
T1 sequence: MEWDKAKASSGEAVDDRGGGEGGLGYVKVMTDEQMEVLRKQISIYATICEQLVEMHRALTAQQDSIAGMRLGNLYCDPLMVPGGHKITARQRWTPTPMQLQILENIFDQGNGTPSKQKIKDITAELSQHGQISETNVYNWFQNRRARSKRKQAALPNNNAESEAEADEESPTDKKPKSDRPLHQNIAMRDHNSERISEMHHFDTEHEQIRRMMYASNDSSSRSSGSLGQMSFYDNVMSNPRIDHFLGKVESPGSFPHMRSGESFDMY
Nature of the experiment: protein-binding microarray (RPBM); PBS, 2% BSA, 51.3 ng/ul salmon testes DNA, 50 uM zinc acetate, 200 nM TF, 25 C, 1 h; high values mean tight binding. Conditions: protein: recombinant; tags: N-terminal polyhistidine and DsRed monomer fusion (pET32a); label: CyDye5-dUTP incorporated in the synthesized complementary strand; 3' TTTTT single-stranded linker to array surface; dsDNA, one strand shown. A digest of the protocol:
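Transcription factors were each fused at the N-terminus to a polyhistidine tag plus DsRed and expressed in E. coli BL21-CodonPlus before Ni–NTA purification. Binding to a double-stranded custom Agilent array was carried out with 200 nM protein at 25 °C for 1 h in PBS, 2% BSA, salmon testes DNA and 50 µM zinc acetate. The binding signal is per-feature fluorescence intensity, in arbitrary units, on an Axon 4000B scanner.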
With “TGTGTTCTTGATTTGTGTTGTGTTTGTAGATCGTAGTTTGCGGAGTCACCTAGTGCAG”, the binding signal was 10200 fluorescence intensity (a.u.).

For “AATCAATCAATTAGTTAGAGATCAAGTTATTAGTGTCCAACGGAGTCACCTAGTGCAG”, the binding signal is 31100 fluorescence intensity (a.u.).

In the case of “AGATGATTGATTTTCAGGTGATGAACAGGGTTACTGTTTTCGGAGTCACCTAGTGCAG”, the binding signal is 63000 fluorescence intensity (a.u.). For “TCATAAATTATTTATAATTGCCTTGCTTAATTTACGCCTTCGGAGTCACCTAGTGCAG”, the binding signal is 28900 fluorescence intensity (a.u.). Then “AGCGCAACTAATTAAACTAGGCTTATCAGGCGACAGCGGCCGGAGTCACCTAGTGCAG”, with 4920 fluorescence intensity (a.u.); and “ATTATCCATTCAATCAAAACAAGCAGGACTACTAGAAAGCCGGAGTCACCTAGTGCAG”, with 8940 fluorescence intensity (a.u.); and “AATTGACAAAGATGAAACACATGTGGACTGGACTACTCGACGGAGTCACCTAGTGCAG”, with 3660 fluorescence intensity (a.u.). Under “ATGTAAATCAATTGTTTAGTGTTGGATCTATAAGCAACATCGGAGTCACCTAGTGCAG” stands 4370 fluorescence intensity (a.u.); under “TCCATAATTAGCAGCTGATTACTGTAGTATTACTGTAGCACGGAGTCACCTAGTGCAG”, 60800 fluorescence intensity (a.u.); under “GTTAATTTTGTCGAGTTAATTGGATCTTTGCTTTGATGGGCGGAGTCACCTAGTGCAG”, 57600 fluorescence intensity (a.u.). For the sequence “ATGATTTGTTGTTGAGTTCGGTTTGAAATCAATATAAGTACGGAGTCACCTAGTGCAG”, the binding signal was 14700 fluorescence intensity (a.u.).

Take “ACTTAATTAATTACGTGTTAATGGACTGCTCCGTTTTCCGCGGAGTCACCTAGTGCAG”: the binding signal is 65500 fluorescence intensity (a.u.). Then “CTGAAATGATTTTCATTTGATTCAAATGGGCCTAAGAATTCGGAGTCACCTAGTGCAG”, with 17200 fluorescence intensity (a.u.); and “TTTAATATTTATAATTAATGTCAAACATCAGATGTGATAGCGGAGTCACCTAGTGCAG”, with 12700 fluorescence intensity (a.u.). Under “GTATAAATTTGGACAGATTGTGATTAGATTTATAGTCCTACGGAGTCACCTAGTGCAG” stands 29800 fluorescence intensity (a.u.); under “GCGATTAAATGTACAGTAAATAGGGATGAACAATATACGACGGAGTCACCTAGTGCAG”, 3570 fluorescence intensity (a.u.).

On to “TATGTTCTTGATTTGTCCTGTTACATTGCTGACATATGTGCGGAGTCACCTAGTGCAG”, for which the binding signal was 8650 fluorescence intensity (a.u.). Under “GGTATAACCTAAAGTTTATCCGTTTGTAGAGCGAATGTTTCGGAGTCACCTAGTGCAG” stands 14400 fluorescence intensity (a.u.); under “AAATGATTGAATCCTAGAAACTCTGACCTATACAAGTGGTCGGAGTCACCTAGTGCAG”, 60500 fluorescence intensity (a.u.); under “GTTCGCGTGATTAATCAAAGCCTATTCCTTGTCACTATGACGGAGTCACCTAGTGCAG”, 12400 fluorescence intensity (a.u.). For the sequence “TTTAACATTTCCCCTTATAATTTTACCAAATCACTATGTTCGGAGTCACCTAGTGCAG”, the binding signal is 4600 fluorescence intensity (a.u.). Turning to “CCTAATTTGCGTGATTGGATTGGTTGGTTGTGTTGTAATGCGGAGTCACCTAGTGCAG”, the binding signal is 65000 fluorescence intensity (a.u.). In the case of “AATAACTGATAAAAGATATATGATTTTGGAGAAATGTGTGCGGAGTCACCTAGTGCAG”, the binding signal was 26100 fluorescence intensity (a.u.). Under “CGTCTGGGGTTTGATTGGGATTGAGGCGAATTCGGGCGGTCGGAGTCACCTAGTGCAG” stands 34000 fluorescence intensity (a.u.); under “GATTAATGATTAATTAATAATATGTTAATGAGTTTTATCCCGGAGTCACCTAGTGCAG”, 52500 fluorescence intensity (a.u.). Then “GTCAAGTAACTGAACATTTTAATTGCTGCCGATTATTACCCGGAGTCACCTAGTGCAG”, with 13400 fluorescence intensity (a.u.); and “TCAAAATTGGAAGTTTGATTGAAATTGGAACGATGTGACGCGGAGTCACCTAGTGCAG”, with 61400 fluorescence intensity (a.u.); and “TACGCTATACGCAGTAATTGATATATATAATCTTCATGGTCGGAGTCACCTAGTGCAG”, with 8920 fluorescence intensity (a.u.). Regarding “TGTTAGATGATAAAACATGATTAATATTTTATGCGTGACTCGGAGTCACCTAGTGCAG”, the binding signal was 8120 fluorescence intensity (a.u.). Under “AAAAGGATATGATTTGAAATGGCATTAAAGTGAATAGGCCCGGAGTCACCTAGTGCAG” stands 4540 fluorescence intensity (a.u.). As to “TCATGTAATTGTTGATAAGAGTGTCAGAATTCAGATAGTGCGGAGTCACCTAGTGCAG”, the binding signal is 13500 fluorescence intensity (a.u.). “AGTGATGGCATTGACTGACTTGGGGAAGGAAACAATCGAGCGGAGTCACCTAGTGCAG”: the binding signal is 16000 fluorescence intensity (a.u.).

The record behind these values is paper PMC7819943, “Rice protein-binding microarrays: a tool to detect cis-acting elements near promoter regions in rice”.
